Bioassay records deposited in PubChem BioAssay by National Center for Advancing Translational Sciences (NCATS).
Hits are enriched below; roughly 2.5% of the tested compounds scored in any of these assays.
L3MBTL1 inh = blocks human L3MBTL1 | Q9Y468 | AlphaScreen L3MBTL1–H3K9me1 peptide binding | Potency, µM (titrated, usually from 57.1 µM), actives largely listed as inhibitors | 0.66% of 230,000 active; note: nearly all actives have a fitted effect of over 60% in size
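L3MBTL1 (50 nM) pre-complexed 30 min with biotinylated H3(1-15)K9me1 peptide (75 nM), then compounds added for 30 min at room temperature; AlphaScreen streptavidin donor/nickel chelate acceptor beads (10 ug/mL final) read after 30 min dark incubation.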
POLI inh = DNA polymerase iota (human) inhibition. Q9UNA4. Pol iota fluorescent replication assay, 10 min. Potency, µM (top dose mostly 115 µM), most hits filed as inhibitors. 1% of 390,000 active. AID 588590
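Fluorescent replication assay read twice, at 0 min and 10 min after adding 50 nM (final) substrate. Enzyme (10 nM) and compounds were first incubated 15 min at room temperature; enzyme-free buffer wells were negative controls.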
POLB inh = DNA polymerase beta (human) inhibition. 1.3% of 340,000 active. P06746. AID 485314. Potency, µM (doses to about 114 µM), hits mostly inhibitors. Pol beta primer extension/strand displacement, fluorescence kinetic
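Human Pol beta at 10 nM; strand-displacement substrate 50 nM final. Compound exposure 15 min at room temperature before start, reaction 10 min at room temperature.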
WRN inhibitor = WRN helicase (human) inhibition | WRN helicase unwinding, fluorescent forked duplex, kinetic | Potency, µM (doses to about 114 µM), usual class: inhibitors | 0.46% of 360,000 active | AID 651768; note: nearly all actives have a fitted effect of over 55% in size
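WRN at 20 nM final was preincubated with compound for 15 min at room temperature; reaction started with 100 nM forked duplex oligonucleotide carrying fluorophore and quencher plus 2 mM ATP (final). Unwinding followed kinetically by red fluorescence (ex 525/em 598 nm).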
POLK inh = inhibitors of human DNA polymerase kappa; Q9UBT6; purified Pol kappa, fluorescent DNA synthesis assay, 10 min; Potency, µM (series often up to 107 µM), actives largely listed as inhibitors; 0.53% of 400,000 active
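Activity was followed as the change in fluorescence between reads at 0 and 10 min after starting the reaction with 50 nM substrate. Beforehand, 10 nM polymerase had been preincubated with compound for 15 min at room temperature.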
POLH inh = blocks human DNA polymerase eta activity; recombinant Pol eta, fluorescent DNA replication assay; Potency, µM (top dose mostly 114 µM), most hits filed as inhibitors; 1.2% of 390,000 active
Target sequence (Q9Y253 whole entry, looked up): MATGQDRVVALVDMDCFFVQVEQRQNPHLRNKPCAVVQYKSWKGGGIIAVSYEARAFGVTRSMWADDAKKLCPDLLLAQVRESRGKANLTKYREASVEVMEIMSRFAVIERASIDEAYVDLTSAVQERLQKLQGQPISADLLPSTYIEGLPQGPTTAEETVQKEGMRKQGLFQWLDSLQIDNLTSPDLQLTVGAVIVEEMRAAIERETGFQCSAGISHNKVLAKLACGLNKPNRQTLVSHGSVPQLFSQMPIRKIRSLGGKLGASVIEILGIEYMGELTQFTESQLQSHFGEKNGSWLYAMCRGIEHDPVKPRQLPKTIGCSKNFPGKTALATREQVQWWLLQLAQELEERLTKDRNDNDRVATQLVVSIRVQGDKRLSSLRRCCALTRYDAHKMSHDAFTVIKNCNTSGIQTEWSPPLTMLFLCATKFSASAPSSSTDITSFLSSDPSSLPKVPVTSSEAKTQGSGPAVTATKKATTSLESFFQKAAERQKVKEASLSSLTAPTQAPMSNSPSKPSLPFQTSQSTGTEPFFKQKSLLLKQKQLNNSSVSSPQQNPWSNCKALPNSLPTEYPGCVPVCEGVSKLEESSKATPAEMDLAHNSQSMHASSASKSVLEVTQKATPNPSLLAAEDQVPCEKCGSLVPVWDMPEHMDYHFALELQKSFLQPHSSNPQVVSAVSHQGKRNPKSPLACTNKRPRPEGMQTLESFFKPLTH
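Fluorescent replication assay: 50 nM final substrate added after a 15 min room-temperature compound preincubation with 10 nM enzyme. Signal taken at 0 min and again at 10 min.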
Numbers stand for hits; – = inactive; ? = inconclusive; · = no result shown; ! = not confirmed by another sample; [ ] = another dose, or the depositor's remark. Calls come from the whole dose curve; as a rule, active = well fitted curve in the direction sought with a large enough effect; inconclusive = small, poorly fitted or top-dose-only effect, or another doubt; inactive = no such curve, though single readings can be large; an effect the other way counts as inactive or inconclusive.

SMILES | L3MBTL1 inh | POLI inh | POLB inh | WRN inhibitor | POLK inh | POLH inh
Cc1c(C(=O)NCc2cccc(Br)c2)oc2ccc3c(c12)C(=O)CC(C)(C)O3 | · | 79.4µM | – | · | ? | ·
O=C(NCCc1ccccc1)c1ccccc1C(F)(F)F | · | · | · | – | · | –
CC1=CC(C)(C)N2C(=O)C(=Nc3ccc(O)cc3)c3cccc1c32 | 11.2µM | 7.94µM | – | ? | – | 20µM
CCNC(=O)C1CCCN(C(=O)c2ccc(OC(F)F)cc2)CC1 (stereo not drawn) | · | · | · | – | · | ·
O=C(O)c1ccc2c(c1)C(=O)N(Cc1ccco1)C2=O | – | ? | – | – | – | ?
COC(=O)c1ccc(/C=N/NC(=O)c2ccc3nc[nH]c3c2)cc1 | · | – | – | – | – | –
CCOc1c(O)ccc(/C=C2\SC(=S)NC2=O)c1[N+](=O)[O-] | ? | 13µM | 20µM | –[11.6 µM] | ? | 25µM
Cc1c(Br)ccc(NC(=O)Cn2nc(-c3cccs3)ccc2=O)c1C | · | 50.1µM | 17.8µM | –[11.6 µM] | – | –
CCOC(=O)N1CCC(N2Cc3cccc(C(=O)NCc4ccc5c(c4)OCO5)c3C2=O)CC1 | – | 44.7µM | 25.1µM | – | – | ?
C[C@@H]1O[C@@H](OC[C@H]2O[C@@H](Oc3c(-c4ccc(O)c(O)c4)oc4cc(O)cc(O)c4c3=O)[C@H](O)[C@@H](O)[C@@H]2O)[C@H](O)[C@H](O)[C@H]1O | · | – | 8.9µM | – | 24µM! | –
CCOc1cc(C(=O)N/N=C/c2cn(-c3ccccc3)nc2-c2cc3ccccc3o2)cc(OCC)c1OCC | · | – | · | – | – | –
CCOC(=O)Cc1csc(SC(C)C(=O)Nc2ccc(NC(C)=O)cc2)n1 (stereo not drawn) | · | – | 89µM | – | – | –
CC12C(=O)N(c3nccs3)C(=O)C1C1C=CC2C1 (stereo not drawn) | ? | 89µM | 32µM | – | – | 28µM
C[n+]1c(-c2ccccc2)cc2c(=Cc3ccccc3)c3ccccc3n21 | · | 50µM | · | ? | – | –
CCc1nn2c(=O)cc(COC(=O)c3cccc(NC(=O)c4cccs4)c3)nc2s1 | · | 89µM | – | · | – | –
CC[C@@H](C(=O)[C@@H](C)[C@@H](O)[C@H](C)CCc1ccc(C)c(O)c1C(=O)O)[C@H]1O[C@](CC)([C@H]2CC[C@](O)(CC)[C@H](C)O2)C[C@@H]1C | · | ? | 22.4µM | – | – | –
Cc1oc2c(C)c3oc(=O)c(CCC(=O)NCCCN4CCOCC4)c(C)c3cc2c1C | · | – | – | – | – | –
COc1ccc2c(c1)c(=O)oc1c(C)c(OCc3ccc(C(=O)O)cc3)ccc12 | · | ? | ? | – | – | ?
O=C1NN(c2ccccc2)C(=O)C1=Cc1ccccc1O | · | · | · | – | · | –
CN1CCc2cc3c(c4c2[C@H]1[C@H](O)c1ccccc1-4)OCO3 | – | ? | 45µM | – | ? | –
CCC(NC(=O)NCc1ccccc1)(C(F)(F)F)C(F)(F)F | – | – | – | – | – | –
COc1ccc(NS(=O)(=O)c2c(C)[nH]c(C)c2C(=O)N2CCCCC2)cc1Cl | · | – | – | – | – | –
O=C(O)c1ccc(/C=C2\SC(=S)N(NC(=O)c3ccccc3)C2=O)cc1 | · | ? | ? | – | ? | –
O=c1cc(-c2ccsc2)oc2cc(-c3ccc4c(c3)OCO4)ccc12 | – | – | · | 25µM | – | ?
COc1ccc(-n2c(NC(=O)c3ccc(Br)o3)c(C#N)c3nc4ccccc4nc32)cc1 | – | · | 32µM | · | · | ·
SMILES | L3MBTL1 inh | POLI inh | POLB inh | WRN inhibitor | POLK inh | POLH inh
Cc1cccc(Nc2nnc(-c3ccc(C)c(S(=O)(=O)NCC4CCCO4)c3)c3ccccc23)c1 (stereo not drawn) | · | – | – | · | – | –
CCc1ccc2[nH]c(=O)c(CN(Cc3ccccc3)Cc3nnnn3Cc3ccco3)cc2c1 | – | ? | – | – | – | –
COc1ccc(-c2noc(CCCC(=O)Nc3cccc(Cl)c3C)n2)cc1 | · | – | – | · | – | –
CCN1CCN(C(=O)Nc2ccccc2OC)CC1 | 39.8µM | – | – | – | – | –
COC(=O)CCCC1=CC2=CC(=O)C(C)(OC(=O)c3cccs3)C(=O)C2=CN1Cc1ccc2c(c1)OCO2 (stereo not drawn) | · | 32µM | 50µM | –[11.6 µM] | – | ?
Cc1ccc2c(c1)c(C)cc(=O)n2CCC(=O)O | ? | – | 13µM | – | – | –
Cc1ccccc1NC(=O)NCCCN1CCCC1=O | · | – | – | – | – | –
Cn1c(-[n+]2c(-c3ccccc3)cc(-c3ccccc3)cc2-c2ccccc2)nc2cc([N+](=O)[O-])ccc21 | – | – | – | – | – | –
COc1ccc(Oc2nc(-c3ccccn3)ncc2OC)cc1 | ? | – | – | – | – | –
Cc1nc(CNS(=O)(=O)c2cccc(F)c2)cs1 | – | – | – | – | – | –
Clc1ccc(CSc2nnc(-c3cccnc3)n2Cc2ccco2)c(Cl)c1 | – | – | 50.1µM | – | – | ?
CC(C)C(=O)NC(=S)N1CCc2ccccc21 | – | – | – | – | – | –
COc1cc(C2Nc3cccc4cccc(c34)N2)ccc1O | – | – | – | – | – | ?
C=CCNc1nc(NC2CCN(C)CC2)c2cc(OC)c(OC)cc2n1 | · | – | · | · | – | ·
COc1cc(Cl)cc(C(c2c(C(=O)O)[nH]c3ccccc23)c2c(C(=O)O)[nH]c3ccccc23)c1O | – | ? | 89.1µM | –[11.6 µM] | ? | ?
O=C(NC(CO)Cc1ccccc1)c1ccccc1 (stereo not drawn) | – | – | – | – | – | –
Cc1ccccc1C(=O)NCCSc1ccccc1 | · | – | – | – | – | –
O=C(N/N=C/C(Cl)=C/c1ccc([N+](=O)[O-])cc1)C(=O)Nc1ccccc1C(=O)O | ? | 18µM | 20µM | ? | ? | 45µM
CN(C)CC1CC/C(=C\c2ccc(O)cc2)C1=O (stereo not drawn) | · | ? | · | 11.2µM | – | ?
Cc1ccccc1NC(=S)N/N=C/c1ccc(O)cc1O | 31.6µM | – | – | – | – | –
Cc1sc(-n2c(C)cc(/C=C3\SC(=S)NC3=O)c2C)c(C#N)c1C | – | ? | 31.6µM | 56.2µM | 79.4µM | 22.4µM
Cc1ccc(C(C[N+](=O)[O-])c2c(C)[nH]n(-c3ccccc3)c2=O)cc1 (stereo not drawn) | – | 1.1µM | – | ? | – | –
CCC1CCCCN1C(=O)CSc1nc2ncccc2[nH]1 (stereo not drawn) | · | ? | – | –[11.6 µM] | 25.1µM | –
CCCCN(C(=O)COC(=O)c1ccc(C)s1)c1c(N)n(CCC)c(=O)[nH]c1=O | – | – | · | – | – | –
Cc1ccc(NS(=O)(=O)c2ccc(C)c(NC(=O)COc3ccccc3)c2)c(C)c1 | – | – | ? | – | – | –
Cc1ccc(S(=O)(=O)Nc2ccc3cc([N+](=O)[O-])ccc3c2[N+](=O)[O-])cc1 | · | ? | · | –[11.6 µM] | – | 79.4µM
